Data published in ChEMBL document CHEMBL3988442, “University of Dundee, Small-Polar-MMV Screening Library” (2021).
The whole screen tested about 48,000 compounds, of which about 13,000 (27%) showed an effect of 50% or more. The list shows a part of the results.

What follows are compounds tested on Wolbachia pipientis (assay: Anti-Wolbachia Cell-Based Screen). Conditions: 5 µM.
Type: functional
Parameters: scale not given: in the data most compounds retested in dose-response had high values

Compound	Percent Effect
Cn1ccc2c(C(=O)NCCCS(C)(=O)=O)cccc21	-9.064%
CC(C)n1c(C2CCCN(CC(N)=O)C2)nc2ccccc21 (configuration not stated)	-123.1%
COC(C)C(=O)Nc1cc(C(=O)N2CCSCC2)ccc1C (configuration not stated)	-22.96%
CCCc1nc(C(=O)N(C)Cc2cnn(-c3cccc(OC)c3)c2)cs1	-14.16%
O=C(CCn1ccc(=O)[nH]c1=O)N1CCC(Oc2ncccc2Cl)CC1	8.092%
Cc1ccc(CC2COCCN(Cc3ccccc3)C2)nc1 (configuration not stated)	76.14%
Cc1cc(-c2cnc(NC3CCCC3)nc2-c2ccc(C)o2)on1	122.4%
NC(=O)C1CCN(C(=O)c2cc(Br)ccc2-n2cnnn2)CC1	120.4%
CC(NC(=O)c1cccnc1N(C)C)c1ccccc1Cl (configuration not stated)	5.567%
CC(NC(=O)NCCNc1cccc(F)c1C#N)c1nccs1 (configuration not stated)	-8.965%
Cc1ncc2c(n1)CN(Cc1noc(C3CC3)n1)CC2	2.312%
O=C(c1cn(-c2ccccc2Cl)nn1)N1CCCSCC1	0.4154%
O=C(NCCc1ccccc1)NCC(O)c1cccc(F)c1 (configuration not stated)	91.4%
CC1CCN(c2ccnc3ccc(Br)cc23)CC1	-3.339%
CCN1Cc2cc(F)ccc2N(C(C)=O)CCC1=O	105.8%
O=C(NCC1CC1)[C@@H]1CC[C@@H]2[C@@H](CCN2Cc2ccco2)O1.O=C(O)C(F)(F)F	95.42%
O=C(NCCOc1ccc(F)c(F)c1)NCc1cccc(CO)c1	-4.638%
CC(NCc1ccc(-c2ccc(Cl)cc2)o1)c1nnc2n1CCC2 (configuration not stated)	-12.12%
Cc1n[nH]c(C2CN(C(=O)c3csnn3)CCO2)n1 (configuration not stated)	-23.45%
Cc1cccc(-c2nccn2-c2cccc(CC(=O)O)c2)n1	-5.138%
COCCNc1ccccc1CNC(=O)C1CCCOC1 (configuration not stated)	-2.92%
COCCCC1(CO)CCCN(CCS(C)(=O)=O)C1 (configuration not stated)	-5.665%
CCc1ncc2c(n1)CN(CC(=O)Nc1ccncc1)CC2	110.2%

Compound	Percent Effect
O=C(NC1COC2(CCN(Cc3ccccn3)CC2)C1)c1ccccn1.O=C(O)C(F)(F)F (configuration not stated)	-3.603%
Cn1c(CCCNC(=O)Nc2cn[nH]c2)nc2ccccc21	-21.13%
N#Cc1cc2n(n1)CCN(C(=O)CCc1c[nH]c3ccccc13)C2	-21.25%
CC(Cn1cccn1)NS(=O)(=O)Cc1ccc(F)cc1 (configuration not stated)	0.5755%
Cc1ccccc1CN1CCC[C@H]1c1nc(-c2cncnc2N)no1	-17.12%
CCOc1cccc(CNC(=O)NCC(O)c2cccc(F)c2)c1 (configuration not stated)	5.413%
O=C(NC[C@H]1OC[C@@H](NC2CCC2)[C@@H]1O)Nc1ccccc1	27.93%
COc1cccc(N2CCC(CNc3cc(C)nc4ncnn34)C2)c1 (configuration not stated)	-5.133%
COCc1nnc(-c2cccc(C(=O)N(C)CC(C)(C)C)c2)o1	1.349%
COCCn1cnnc1Cn1ccnc1-c1ccoc1	3.29%
Cc1nc2n(n1)CC(NCCCc1nc(-c3cccs3)no1)CC2 (configuration not stated)	-18.09%
CCc1ccc(NC(=O)N2C[C@H]3C[C@H](C(=O)NC)[C@@H](C2)O3)cc1	-8.923%
O=C(O)[C@H]1OCC(=O)N(Cc2cccc(F)c2)[C@@H]1c1ccc(Cl)cc1	104.6%
Cc1nn(C)c(C)c1C(C)NC(=O)c1cc(CN2CCC(O)CC2)on1 (configuration not stated)	-4.084%
Cc1cc(CN2CCCC2c2noc(C(C)C)n2)on1 (configuration not stated)	98.26%
Cn1cnnc1CN1CCC2(CCC(=O)N(Cc3ccccn3)C2)CC1	-8.652%
Cc1ccsc1C(=O)N1CCC(Nc2cccnc2)CC1	82.28%
CS(=O)(=O)N1C[C@@H](Oc2ccccn2)[C@H]2OCCC[C@H]21.O=C(O)C(F)(F)F	12.05%
COCCOc1ncccc1CNC(=O)N1CCCCCC1	13.83%
CC(C)c1nc(C2CCCN2CCN2CCCCC2)no1 (configuration not stated)	99.79%
Cc1noc([C@@H]2C[C@H]3OCC[C@H]3N(S(=O)(=O)c3cccnc3)C2)n1.O=C(O)C(F)(F)F	-2.374%
CCOc1ccnc(NCc2nc(C)cc(=O)[nH]2)n1	1.629%
CC(C)Cn1ccc2c(NC(=O)c3n[nH]c4c3CCC4)cccc21	106.4%

Compound	Percent Effect
CN1CCOC(CNCc2csc(C3CCCCC3)n2)C1 (configuration not stated)	102.8%
Cc1ccc(CN2CC[C@@H](NS(C)(=O)=O)[C@@H]2Cc2ccncc2)o1.O=C(O)C(F)(F)F.O=C(O)C(F)(F)F	0.02145%
Cc1nccn1-c1ccccc1CNC(=O)c1cn(CCN)nn1	1.636%
CN1CCC(N2CCCC(C(=O)N3Cc4ccccc4C3)C2)CC1 (configuration not stated)	88.48%
O=C(CN1CCOC(Cn2cccn2)C1)NCCc1ccc(F)cc1 (configuration not stated)	-2.964%
O=C(c1cc[nH]n1)N1CCc2ncnc(NCc3ccccn3)c2CC1	-6.382%
Cc1ccn2ncc(C(=O)N3CCCC(c4cc(C)[nH]n4)C3)c2n1 (configuration not stated)	1.6%
CC(C)c1nccn1C1CCCN(C(=O)c2ccnc(N(C)C)c2)C1 (configuration not stated)	-0.8202%
Cc1nc(C2CCCNC2)cc(N2CCc3nc(N)sc3C2)n1 (configuration not stated)	-10.94%
CC(C)N1C[C@H](O)C[C@H]1c1nc(-c2ccc(OC(F)(F)F)cc2)no1	-2.832%
CCC[C@@H]1CN(Cc2nnc(-c3cccc(F)c3)o2)C[C@H]1NC(C)=O	-4.818%
CCCNC(=O)CC1OCCc2ccsc21 (configuration not stated)	-18.02%
COCc1nc(CN2CCOC(CNc3cccnn3)C2)cs1 (configuration not stated)	82.18%
O=C(Cn1ccnc1)N1C[C@@H]2CC[C@H](Oc3ccccc3Cl)[C@@H]2C1	-8.109%
CN(CCCc1cnn(C)c1)C(=O)Nc1cccc2[nH]nnc12	-5.738%
COc1ccc(CNCC2CC2)cc1F	0.5807%
CCCOc1cc(CNC(=O)Nc2cccnc2N2CCCC2)ccn1	3.924%
Cc1nc(CN2CCC(CNC(=O)C3(C)CCCC3)CC2)oc1C	-9.195%
Cc1nn(C)c2c(NCCCn3cccn3)ncnc12	1.711%
CCC1=N[C@@]2(CC[C@@H]3CN(C(=O)NCc4ccccc4)C[C@@H]32)C(=O)N1	-15.34%
CCc1ncc(C(=O)N(C)C2Cc3ccccc3C2)cn1	0.7414%
